We go through 13 compounds from PubChem BioAssay.

For experiment [1], the system named is Human papillomavirus type 1a protein E7 (residues 44-93). Kind of experiment: small molecules binding HPV E7 44-93 – biochemical, small-molecule microarray, residues 44-93, 635 nm fluorescence, primary screen (AID 1108).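 Note: E7 fragment applied at 1 µg/mL in TBST for 1 h at 4 C; score combines spot fluorescence with its signal to noise ratio.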 The settings on record: fluorescence 635 nm, higher = more signal.
Experiment [2] is described as follows: hepatitis C replication reporter changes, two-sided – Huh7 cells, luciferase reporter, HCV replication inhibitor project, primary screen (AID 1109).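 Note: huh7 hepatoma cells harbouring a luciferase neomycin HCV replicon reporter; luciferase luminescence as measure of HCV replicon replication; test concentration not given here.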 The settings on record: Huh7 HCV replicon luciferase reporter, 48 h; higher = more signal.
The target in experiment [3] is Left-right determination factor 2 (Homo sapiens) (UniProt O00292). Kind of experiment: small molecules binding LEFTY2 protein – biochemical, small-molecule microarray, 635 nm fluorescence scan, primary screen (AID 1110). The settings on record: higher = more signal.
Left-right determination factor 2 (Homo sapiens), sequence (O00292 whole entry, looked up): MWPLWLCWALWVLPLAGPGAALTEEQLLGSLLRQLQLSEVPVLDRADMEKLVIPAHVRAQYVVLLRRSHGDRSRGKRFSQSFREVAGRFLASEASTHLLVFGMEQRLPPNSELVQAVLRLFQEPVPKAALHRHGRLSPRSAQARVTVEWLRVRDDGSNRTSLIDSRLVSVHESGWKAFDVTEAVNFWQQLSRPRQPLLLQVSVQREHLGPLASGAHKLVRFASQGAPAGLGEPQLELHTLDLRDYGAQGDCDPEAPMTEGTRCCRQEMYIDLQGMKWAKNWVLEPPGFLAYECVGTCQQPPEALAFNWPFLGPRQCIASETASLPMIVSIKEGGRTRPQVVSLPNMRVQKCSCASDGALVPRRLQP
Experiment [4] deals with Calmodulin-1 (Homo sapiens) (UniProt P0DP23). Kind of experiment: small molecules binding calmodulin-1 with EGTA – biochemical, small-molecule microarray, Cy5-labelled CALM1, profiling panel (AID 1111).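 Note: labelled calmodulin applied in Tris saline Tween buffer holding calcium plus EGTA and DTT.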 Conditions: Cy5-CALM1 binding fluorescence, higher = more signal.
The target is the same in experiment [5]. The experiment is described as follows: small molecules binding Ca-loaded calmodulin-1 – biochemical, small-molecule microarray, Cy5-labelled CALM1, plus calcium, artefact control for SMM control-protein annotation, profiling panel (AID 1112).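 Note: score merges spot fluorescence with signal to noise from triplicate slides.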 Conditions: Cy5-CALM1 binding fluorescence, higher = more signal.
Experiment [6] in a line: probe aWnt5a binding to arrayed compounds – biochemical, biotinylated probe, 635/667 nm fluorescence, primary screen (AID 1113).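 Note: score merges 667 nm fluorescence intensity with signal-to-noise per printed feature.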 The settings on record: small-molecule microarray, higher = more signal.
A short description of experiment [7]: probe aShh binding to arrayed compounds – biochemical, biotinylated probe, 635/667 nm fluorescence, primary screen (AID 1114).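 Note: probe is biotin-labelled aShh protein from a stem cell growth factor screen; measures binding of labelled protein to compounds printed on the slide; score merges feature fluorescence at 667 nm with signal-to-noise.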 The settings on record: small-molecule microarray, higher = more signal.
A short description of experiment [8]: probe aNog binding to arrayed compounds – biochemical, biotinylated probe, 635/667 nm fluorescence, primary screen (AID 1115).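 Note: probe is biotinylated aNog protein used at 0.15 µg/mL for 1 h at 4 C; z-score combines 667 nm fluorescence of each spot with its signal to noise.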 The settings on record: small-molecule microarray, higher = more signal.
Experiment [9] deals with Torsin-1A-interacting protein 1 (Homo sapiens) (UniProt Q5JTV8). The experiment is described as follows: compound microarray binding of lysate hLAP1 – cell lysate, small-molecule microarray, COS7 lysate, 635/667 nm fluorescence, primary screen (AID 1116). Conditions: 635 nm fluorescence, higher = more signal.
Torsin-1A-interacting protein 1 (Homo sapiens), sequence (Q5JTV8 whole entry, looked up): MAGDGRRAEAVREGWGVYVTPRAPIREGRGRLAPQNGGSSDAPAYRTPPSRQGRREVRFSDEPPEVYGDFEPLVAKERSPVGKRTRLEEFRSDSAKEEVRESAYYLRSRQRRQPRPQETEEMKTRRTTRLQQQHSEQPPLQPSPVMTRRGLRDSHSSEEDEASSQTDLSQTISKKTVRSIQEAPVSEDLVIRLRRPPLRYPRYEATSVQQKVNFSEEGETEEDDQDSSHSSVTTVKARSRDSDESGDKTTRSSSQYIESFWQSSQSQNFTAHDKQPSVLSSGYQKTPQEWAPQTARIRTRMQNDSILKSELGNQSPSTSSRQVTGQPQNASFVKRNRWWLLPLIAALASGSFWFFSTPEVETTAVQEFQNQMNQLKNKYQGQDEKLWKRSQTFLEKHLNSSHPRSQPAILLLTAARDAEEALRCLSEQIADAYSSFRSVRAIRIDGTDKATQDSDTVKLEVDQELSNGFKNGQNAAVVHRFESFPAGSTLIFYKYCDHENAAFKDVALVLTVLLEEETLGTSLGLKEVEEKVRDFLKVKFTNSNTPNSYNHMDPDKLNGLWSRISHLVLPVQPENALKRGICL
Experiment [10] deals with Alpha-bungarotoxin (Bungarus multicinctus) (UniProt P60615). The experiment is described as follows: compounds binding labelled alpha-BTX control protein – biochemical, small-molecule microarray, Alexa647 label, 635/667 nm fluorescence, artefact control for SMM control protein annotation, profiling panel (AID 1117). The settings on record: alpha-BTX-A647 binding fluorescence, higher = more signal.
Alpha-bungarotoxin (Bungarus multicinctus), sequence (P60615 whole entry, looked up): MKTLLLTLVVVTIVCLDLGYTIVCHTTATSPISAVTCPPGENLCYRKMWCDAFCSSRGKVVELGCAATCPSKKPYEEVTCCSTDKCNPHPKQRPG

Each structure is given as a SMILES string.

`COC(=O)[C@@]1(Cc2ccccc2N=[N+]=[N-])N=C(c2ccc(OCCCO)cc2)O[C@H]1c1ccccc1N=[N+]=[N-]`: the composite z-score was 0.193 in experiment [1]; -0.182 in experiment [3]; 0.178 in experiment [4]; -0.62 in experiment [5]; 0.027 in [6]; -0.064 in experiment [7]. Further, the composite z-score in [8] was determined as 1.05; in [9], 0.435; in experiment [10], 0.726. In addition, the z-score in [2] was -3.4.
In the case of `CC(C)(C)OC(=O)CC[C@]1(C(=O)NCc2ccccc2)N=C(c2ccc(OCCCO)cc2)O[C@H]1c1ccccc1CN=[N+]=[N-]`, the composite z-score in [1] was 1.41; in experiment [3], 0.735; in experiment [4] it was 1.27; in experiment [5], -0.232; in [6], 0.152; in [7], 0.0483. The composite z-score in experiment [8] was -0.0768; in experiment [9], 1.69; in [10], 0.466. Also, the z-score in [2] is -2.11.
Take `CC(CO)N1C(=O)[C@@H]2[C@H]3C(=O)OCC=C[C@H]3OC23C=CCN(CCN2CCOCC2)C(=O)[C@@H]13` (stereo not given in full): the composite z-score in experiment [1] is -0.186; in experiment [3] it was -0.396; in experiment [4], -0.998; in experiment [5], -1.55; in [6], -0.144; in experiment [7], -0.309. Further, the composite z-score in experiment [8] was -0.5; in experiment [9], -0.469; in experiment [10], -0.245. The compound also yielded a z-score in experiment [2] of 0.606.
With `[N-]=[N+]=NCc1ccccc1C[C@@]1(C(=O)NCc2ccccc2)N=C(c2ccc(OCCCO)cc2)O[C@@H]1c1ccccc1N=[N+]=[N-]`, the composite z-score was 1.41 in experiment [1]; -0.346 in [3]; 1.31 in [4]; 0.845 in experiment [5]; 0.0839 in [6]; 0.108 in experiment [7]. In addition, the composite z-score amounted to 1.29 in [8], 1.45 in [9] and 0.937 in [10]. In experiment [2], this compound had a z-score of -2.26.
Take `COc1ccccc1CN1C(=O)c2ccccc2[C@](Cc2ccccc2I)(C(=O)NCC(F)(F)F)[C@@H]1c1ccc(CO)cc1`: the composite z-score in experiment [1] is 0.905; in experiment [3] it was -0.201; in experiment [4], 2.03; in experiment [5] it was 0.731; in experiment [6] it was 0.0559; in experiment [7] it was -0.106. Also, the figures for the composite z-score in experiment [8], in experiment [9] and in experiment [10] were 0.0286, 1.42 and 1.36, respectively. The compound further had a z-score in [2] of -1.16.
For the compound `COCCOC(=O)N1C(=O)[C@@]2(c3cc(C#CC4=CCCCC4)ccc31)[C@H](C(=O)N1CCCCCCC1)[C@H]1C(=O)O[C@H](c3ccccc3)[C@H](c3ccccc3)N1[C@@H]2c1ccc(O)cc1`, the composite z-score is 1.26 in experiment [1]; 0.134 in [3]; 0.765 in [4]; 0.522 in experiment [5]; -0.001 in experiment [6]; 0.156 in [7]. In addition, the values for the composite z-score in experiment [8], in experiment [9] and in [10] were -0.0901, 0.775 and 0.743, respectively. In experiment [2], this compound came in with a z-score of -1.35.
As to `COC(=O)c1c2oc(c1C(=O)OC)C(=O)N(Cc1ccccc1)Cc1cn(nn1)C[C@H](Cc1ccccc1)NC(=O)N[C@H](CO)CC2`, the composite z-score in [1] is 0.196; in experiment [3] it was 0.269; in [4], -0.201; in experiment [5] it was -0.464; in experiment [6] it was -0.0194; in experiment [7] it was -0.367. Moreover, the composite z-score was -0.359 in experiment [8], 0.678 in experiment [9] and -0.129 in experiment [10]. For the same compound, in experiment [2], the z-score is -0.533.
Take `Cc1ccc(S[C@]2(C(=O)O)CC(=O)N(Cc3ccccc3Cl)[C@@H]2c2ccc(CO)cc2I)cc1`: the composite z-score was -0.455 in experiment [1]; 0.0515 in experiment [3]; -0.326 in experiment [4]; -0.952 in experiment [5]; -0.483 in experiment [6]; 0.209 in experiment [7]. For the same compound, the composite z-score in experiment [8] is -1.13; in [9] it was -0.421; in [10] it was -0.338. In addition, the z-score in experiment [2] was -1.77.
For `C=C(CCCC)/C(=C/C[C@@H](OC(=O)c1ccncc1)c1ccccc1OCCO)c1cnc2ccccc2c1`, the composite z-score in experiment [1] was 1.33; in experiment [3], 0.845; in [4] it was 0.616; in [5], -0.759; in experiment [6], 0.16; in [7], -0.0849. The composite z-score in [8] is -0.218; in experiment [9], 1.92; in [10], 1.35. Further, in experiment [2], the z-score was -2.77.
`CC(C)Cc1ccc(CN2CC[C@@H](NC(=O)Nc3ccccc3)C2)cc1`: the composite z-score in experiment [1] is -0.709; in experiment [3], 0.463; in experiment [4], -0.433; in [5] it was 0.0615; in [6], -0.0202; in experiment [7] it was -0.221. In addition, the composite z-score in [8] is -0.164; in experiment [9], -0.311; in [10] it was 0.166. In experiment [2], this compound returned a z-score of -4.9.
As for `CC(=O)c1ccc(C(O)C2C=CC3C(=O)N(c4ccccc4)C(=O)C3N2Nc2ccc(C#N)cc2)cc1` (stereo not given), the composite z-score in [1] is 0.909; in [3] it was 0.0172; in experiment [4], 1.11; in experiment [5] it was 0.586; in [6], -0.172; in experiment [7] it was 0.149. In addition, the values for the composite z-score in experiment [8], in [9] and in experiment [10] were -0.409, 0.142 and 1.33, respectively. In addition, the z-score in experiment [2] is -0.0483.
For `C=CC1c2cc(O)c(OC)cc2CCN1Cc1cc2c(cc1Br)OCO2` (stereo not given), the composite z-score in experiment [1] is -0.483; in experiment [3], 0.15; in experiment [4] it was -0.941; in [5], -1.24; in experiment [6] it was -0.1; in experiment [7], 0.199. Further, the values for the composite z-score in experiment [8], in [9] and in experiment [10] were 0.2, 1.69 and 0.271, respectively. This compound also registered a z-score in experiment [2] of -2.93.
As for `CC(C)(C)OC(=O)CC[C@@]1(C(=O)NCc2ccccc2)N=C(c2ccc(OCCCO)cc2)O[C@@H]1c1ccccc1N=[N+]=[N-]`, the composite z-score in experiment [1] came out at 0.912; in experiment [3], 0.529; in [4], 1.15; in experiment [5] it was 0.493; in experiment [6], 0.112; in experiment [7], 0.232. In addition, the composite z-score is 1.9 in experiment [8], 0.899 in experiment [9] and 2.1 in experiment [10]. The same compound had a z-score in experiment [2] of -0.339.
